# HT1080-NT tox = qHTS for induction of synthetic lethality in tumor cells producing 2HG: qHTS for the HT-1080-NT fibrosarcoma cell line. hit rate 1.6% among 360,000. Potency, µM (top dose mostly 46.1 µM), for the others: top-dose activity, negative = less viability, actives largely listed as cytotoxic. HT-1080-NT fibrosarcoma viability, CellTiter-Glo ATP luminescence, 48 h;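 also: NT is the 2HG producing partner of a matched IDH1 knockdown line; potency is read from the fitted curve at half-maximal effect; 0% = DMSO-treated cells and -100% = media-only wells without cells; nearly all actives have a fitted effect of over 55% in size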
#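 Viability by CellTiter-Glo luminescence after 48 h compound exposure at 37C of HT-1080-NT cells (750/well, RPMI, 5% FBS). % activity scaled between DMSO wells and medium-only wells, then curve-fitted and categorized by curve class.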
# HT1080 IDH1KD tx = qHTS for induction of synthetic lethality in tumor cells producing 2HG: qHTS for the HT-1080-IDH1KD cell line; HT-1080 IDH1 knockdown viability, ATP luminescence, 48 h; Potency, µM (series often up to 46.1 µM), without a hit: at the highest dose activity, negative = toxicity, most hits filed as cytotoxic; hit rate 2% among 360,000;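 also: potency is read from the fitted curve at half-maximal effect; 0% = DMSO wells and -100% = cell-free medium wells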
#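 IDH1KD HT-1080 cells, 750/well, RPMI + 5% FBS; compound pinned after 2 h settling; 48 h, 37 °C; CellTiter-Glo luminescence; % activity normalised to DMSO and no-cell wells; curves fitted, classed by r2 and efficacy.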
# TDP1 cell CPT = qHTS for Inhibitors of human tyrosyl-DNA phosphodiesterase 1 (TDP1): qHTS in cells in presence of CPT. chicken DT40 Tdp1-/-;hTDP1 cells + 20 nM CPT, ATP luminescence, 48 h. Potency, µM (top dose mostly 46.2 µM), for inactives: at the top dose activity change, negative = growth inhibition, most hits filed as inhibitors. hit rate 12% among 420,000; also: potency is read from the fitted curve at half-maximal effect; nearly all actives have a fitted effect of over 55% in size
#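 Cell growth measured by CellTiter-Glo luminescence after a minimum 48 h, 37 C compound exposure with 20 nM CPT in Tdp1-knockout DT40 cells stably expressing hTDP1, seeded 400/well; qHTS titration format.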
# IL-1B inflam inh = qHTS for Inhibitors of Inflammasome Signaling: IL-1-beta AlphaLISA Primary Screen; activity change, % at 57.5 µM; THP-1 LPS/ATP IL-1B secretion, AlphaLISA, 16 h; hits give low values; hit rate 4.7% among 360,000; AID 743279, 2014; in the data active = activity change below about -50%; inconclusive = mostly about -30% to -49%
#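 THP-1 cells pretreated 1 hr with compounds (up to 57.5 uM final), then stimulated with LPS (250 ng/mL final) plus ATP (1.25 mM final); secreted IL-1B measured by AlphaLISA after 16 hr, decreased signal indicating inhibition.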
# TDP1 cell noCPT = qHTS for Inhibitors of human tyrosyl-DNA phosphodiesterase 1 (TDP1): qHTS in cells in absence of CPT. DT40 Tdp1-/- hTDP1 cells, no CPT, ATP luminescence, 48 h. Potency, µM (titrated, usually from 46.2 µM), for inactives: at the highest dose activity change, negative = growth inhibition, usual class: inhibitors. hit rate 15% among 420,000. AID 686978, 2013; also: potency is read from the fitted curve at half-maximal effect; nearly all actives have a fitted effect of over 55% in size
#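 Stably hTDP1-transfected Tdp1-null chicken DT40 cells were treated with library compounds minus camptothecin and grown for at least 48 hr at 37 °C, after which cellular ATP was quantified by luminescence.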
# The depositor's hits bear a star; i = inactive; u = inconclusive; x = not tested or not shown; [ ] = dose if it differs, or a comment. Rows were chosen to be rich in hits. Some 19% of all compounds tested hit in one or more screens of this group. Unless noted, calls follow the shape of the dose curve; as a rule, active = well fitted curve in the direction sought with a large enough effect; inconclusive = small, poorly fitted or top-dose-only effect, or another doubt; inactive = no such curve, though single readings can be large; an effect the other way counts as inactive or inconclusive. Unless noted, % is scaled to controls: 0 for no effect and ±100 for the full control effect.
SMILES,HT1080-NT tox,HT1080 IDH1KD tx,TDP1 cell CPT,IL-1B inflam inh,TDP1 cell noCPT
COc1cccc(/C=N/NC(=O)c2ccccc2)c1OS(=O)(=O)c1ccccc1,-12%,-7%,u,-26,26µM*
O=C(Nc1ccc(F)cc1)C1CCCN(C2=NS(=O)(=O)c3ccccc32)C1 (stereo not drawn),3%,2%,-11%,24,4%
COc1ccc(S(=O)(=O)c2c(Nc3cccc(C)c3C)sc(C(=O)c3ccccc3)c2N)cc1,x,x,2.9µM*,x,3.3µM*
CCOc1cccc(CN(CC)CC2CCCN(CCc3cccc(OC)c3)C2)c1O (stereo not drawn),-27%,-23%,u,-19,16µM*
CC12CCC(C(=O)CC1=O)C2(C)C (stereo not drawn),14%,10%,-16%,9,-2%
C=CCN1C[C@H](C(=O)N(CCCN(C)C)C(=O)NCC)C[C@@H]2c3cccc4[nH]cc(c34)C[C@H]21,x,x,-7%,x,-18%
COc1cccc(-c2nn(Cc3ccccc3)cc2CO)c1,-15%,-12%,0%,2,-32%
CN(CC(=O)Nc1ccccc1C(=O)NC1CC1)Cc1ccc(N(C)C)cc1,-2%,3%,4%,-23,7%
CC1=C(C(N)=O)C(c2ccc(F)cc2)n2nc(-c3ccc(N(C)C)cc3)nc2N1 (stereo not drawn),x,x,0%,x,1%
COC(=O)c1ccc(OC(=O)C23CCC(C)(C(=O)O2)C3(C)C)cc1 (stereo not drawn),0%,10%,-23%,34,-3%
O=C(CCN1C(=O)S/C(=C/c2ccc(Cl)cc2)C1=O)N1CCOCC1,0%,7%,12µM*,13,16µM*
Nc1c(C(=O)c2ccccc2)sc(Nc2ccccc2)c1S(=O)(=O)c1ccccc1,-3%,-22%,u,-3,u
CCn1c(SCc2nc3sc(C(=O)O)c(C)c3c(=O)[nH]2)nnc1-c1ccc(Cl)cc1,4%,3%,-2%,0,11%
CCCN(CCC)CCCNC(=S)Nc1ccc2nc(N3CCCC3)cc(C)c2c1,u,u,u,u,13µM*
O=C(CN(c1ccc(Cl)c(Cl)c1)S(=O)(=O)c1ccccc1)N1CCc2ccccc2C1,-9%,-29%,u,-21,29µM*
Cc1ccc(-n2ncc(C(=O)NCc3cccs3)c2C2CCN(C(=O)OC(C)(C)C)CC2)cc1C,x,x,16µM*,x,16µM*
CCCC(=O)N1CCN(c2ccc(NC(=O)c3ccc(Br)o3)cc2)CC1,19%,9%,-15%,u,-17%
O=C(NC(=S)Nc1ccc2oc(=O)ccc2c1)c1cc2ccccc2o1,20%,15%,-4%,-2,-21%
Cc1cc(-c2nnc3n2N=C(c2ccccc2)CS3)n[nH]1,4%,10%,8%,x,-10%
Cc1ccc([C@H]2C[C@H](n3cc(C4CC4)nn3)[C@@H](O)CN2C(=O)c2cccs2)cc1,22%,1%,-6%,0,-2%
O=C(c1cccc(NC2=NC3CS(=O)(=O)CC3S2)c1)N1CCN(c2cccc(Cl)c2)CC1 (stereo not drawn),-1%,5%,u,-15,u
O=C(CN1CCC(Cc2ccccc2)CC1)NCCc1ccc(F)cc1,-12%,-20%,2%,-69*,-28%
O=C(C1=NOC(CNc2ncc(C(F)(F)F)cc2Cl)C1)N1CCOCC1 (stereo not drawn),-1%,-11%,0.46µM*,22,-9%
Cc1cc(OC(C)C(=O)N2CCN(CCc3ccccn3)CC2)ccc1Cl (stereo not drawn),x,x,-29%,x,-25%
COc1cc(OC)c2c(c1)C(=O)OC2c1cc(OC)c(OC)cc1C (stereo not drawn),x,x,u,x,11µM*
SMILES,HT1080-NT tox,HT1080 IDH1KD tx,TDP1 cell CPT,IL-1B inflam inh,TDP1 cell noCPT
COC(=O)c1sc2nc(CN3CCN(c4cccc(C(F)(F)F)c4)CC3)[nH]c(=O)c2c1C,8%,8%,-12%,52,-20%
O=C(c1ccc2ncsc2c1)N1CCN(c2nc3ccccc3s2)CC1,u,7%,u,i,15µM*
COc1ccc(CNc2ccnc(-c3ccccc3Cl)n2)c(OC)c1,x,x,u,x,23µM*
Cc1nn(CC(=O)N(C)Cc2ccccc2)c(=O)c2cccn12,5%,0%,-9%,9,-2%
COc1ccc(OC)c(/C=N/NC(=O)c2cccc3ccccc23)c1,-15%,-11%,7%,42,u
NC(=O)C1CCN(CC(=O)N2N=CCC2c2ccccc2)CC1 (stereo not drawn),12%,6%,15%,-12,-15%
C[n+]1c(-c2ccccc2)cc2c(=Cc3ccc([N+](=O)[O-])cc3)c3ccccc3n21,u,u,1.8µM*,-98*,4.1µM*
Cc1onc(-c2c(F)cccc2Cl)c1C(=O)Nc1nnc(C(F)(F)F)s1,u,u,12µM*,u,15µM*
CC(C)Oc1ccc(C(CC(=O)O)NC(=O)Cc2ccccc2)cc1 (stereo not drawn),23%,9%,9%,12,2%
COC(=O)C1=C(C)N(Cc2ccccc2)C(=NCC(C)C)N[C@H]1c1ccccc1,-12%,u,4.1µM*,u,4.1µM*
CCC(=O)N1CCc2cc(Br)cc(S(=O)(=O)CCC(=O)NCCc3ccccc3)c21,u,u,-4%,-13,u
O=C(CSc1cn(CCNC(=O)c2cccc(C(F)(F)F)c2)c2ccccc12)Nc1ccc2c(c1)OCCO2,x,x,23µM*,x,u
COc1ccc(NS(=O)(=O)c2ccc3c(c2)n(C)c(=O)n3C)cc1,-5%,0%,-29%,-70*,-9%
NC(=O)c1ccc(/C=N/O)nc1,4%,7%,7%,22,-4%
CN1CCC(=C2c3ccccc3Sc3ccccc32)CC1,u,u,7.3µM*,u,18µM*
CCOC(=O)c1c(C)[nH]c(C)c1S(=O)(=O)NCCN1CCN(c2cc(Cl)ccc2C)CC1,u,u,u,-51*,13µM*
COc1cccc(NC(=O)C2CCN(C(=O)NC3CCCCC3)CC2)c1,11%,-1%,0%,21,2%
CCOCN(C(=O)Cn1c(COC)nc2ccccc21)c1c(C)cccc1CC,1%,-1%,u,-5,u
COc1ccc2c(c1)c[n+](C)c1c3cc(OC)c(OC)cc3ccc21,9.2µM*,10µM*,1.2µM*,u,1.2µM*
COc1ccc(NC(=O)[C@@H]2CC=C[C@@H]3CCN(Cc4ccc(Cl)c(Cl)c4)C(=O)[C@@H]32)cc1,-30%,u,u,u,u
CC(C)c1ccc(NC(=O)CSC2=Nc3ccccc3C3=NC(CC(=O)NC4CCCCC4)C(=O)N23)cc1 (stereo not drawn),x,x,21µM*,x,21µM*
